# Experimental data published in the supplement of paper PMC8728848.
# Many of the other results were omitted from the sample, so the strongest signals are more common in it than they were.
# B1: MGL (Homo sapiens), Q8IUN9 (protein)
# chain: MTRTYENFQYLENKVKVQGFKNGPLPLQSLLQRLCSGPCHLLLSLGLGLLLLVIICVVGFQNSKFQRDLVTLRTDFSNFTSNTVAEIQALTSQGSSLEETIASLKAEVEGFKQERQAGVSELQEHTTQKAHLGHCPHCPSVCVPVHSEMLLRVQQLVQDLKKLTCQVATLNNNASTEGTCCPVNWVEHQDSCYWFSHSGMSWAEAEKYCQLKNAHLVVINSREEQNFVQKYLGSAYTWMGLSDPEGAWKWVDGTDYATGFQNWKPGQPDDWQGHGLGGGEDCAHFHPDGRWNDDVCQRPYHWVCEAGLGQTSQESH
# Tests used:
# Test in all cases: glycan array binding signal (z-score within array); higher = stronger binding
# Settings in all cases: glycan notation: IUPAC condensed, linker removed
# [1] = target: Fuc(a1-2)Gal
# Method in brief: (§1)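 The binding signal is a Z-score computed within each array. Data were drawn from 3228 arrays in the Consortium for Functional Glycomics database, restricted to those with a known protein sequence. Scores were averaged over arrays of the same protein sequence at different concentrations or buffers, and over linkers, and negative values can be taken as non-binding.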
# [2] = target: Fuc(a1-2)Gal(b1-3)GalNAc(a1-3)[Fuc(a1-2)]Gal(b1-4)Glc
# Method in brief: as §1
# [3] = target: Fuc(a1-2)Gal(b1-3)GalNAc(b1-3)Gal(a1-4)Gal(b1-4)Glc
# Method in brief: as §1
# [4] = target: Fuc(a1-2)Gal(b1-3)GlcNAc6S
# Method in brief: as §1
# [5] = target: Fuc(a1-2)Gal(b1-3)[Fuc(a1-4)]GlcNAc(b1-2)Man(a1-3)[Fuc(a1-2)Gal(b1-3)[Fuc(a1-4)]GlcNAc(b1-2)Man(a1-6)]Man(b1-4)GlcNAc(b1-4)[Fuc(a1-6)]GlcNAc(b1-4)[Fuc(a1-6)]GlcNAc
# Method in brief: as §1
# [6] = target: Fuc(a1-2)Gal(b1-4)GlcNAc(b1-3)Gal(b1-4)GlcNAc
# Method in brief: as §1
# [7] = target: Fuc(a1-2)Gal(b1-4)GlcNAc(b1-6)GalNAc
# Method in brief: as §1
# [8] = target: Fuc(a1-2)Gal(b1-4)[Fuc(a1-3)]GlcNAc(b1-3)[Neu5Ac(a2-6)Gal(b1-4)GlcNAc(b1-6)]Gal(b1-4)Glc
# Method in brief: as §1
# [9] = target: Fuc(a1-2)Gal6S(b1-4)Glc
# Method in brief: as §1
# [10] = target: Fuc(a1-2)Gal6S(b1-4)Glc6S
# Method in brief: as §1
# [11] = target: Fuc(a1-2)[Gal(a1-3)]Gal
# Method in brief: as §1
# [12] = target: Fuc(a1-2)[Gal(a1-3)]Gal(b1-3)GlcNAc(b1-2)Man(a1-3)[Fuc(a1-2)[Gal(a1-3)]Gal(b1-3)GlcNAc(b1-2)Man(a1-6)]Man(b1-4)GlcNAc(b1-4)GlcNAc
# Method in brief: as §1
# [13] = target: Fuc(a1-2)[Gal(a1-3)]Gal(b1-4)Glc
# Method in brief: as §1
# [14] = target: Fuc(a1-2)[GalNAc(a1-3)]Gal(b1-3)GlcNAc(b1-6)GalNAc
# Method in brief: as §1
# [15] = target: Fuc(a1-2)[GalNAc(a1-3)]Gal(b1-4)GlcNAc(b1-6)GalNAc
# Method in brief: as §1
# [16] = target: Fuc(a1-2)[GalNAc(a1-4)]Gal(b1-4)GlcNAc
# Method in brief: as §1
# [17] = target: Fuc(a1-2)[GalNAc(b1-3)]Gal
# Method in brief: as §1
# [18] = target: Fuc(a1-3)[Gal(b1-4)]GlcNAc(b1-6)[Gal(b1-3)GlcNAc(b1-3)]Gal(b1-4)Glc
# Method in brief: as §1
# [19] = target: Gal(a1-2)Gal
# Method in brief: as §1
# [20] = target: Gal(a1-3)Gal(b1-4)GlcNAc(b1-2)Man
# Method in brief: as §1
# [21] = target: Gal(a1-3)Gal(b1-4)GlcNAc(b1-6)GalNAc
# Method in brief: as §1
# [22] = target: Gal(a1-4)Gal(b1-4)GlcNAc
# Method in brief: as §1
# [23] = target: Gal(b1-3)Gal(b1-4)GlcNAc
# Method in brief: as §1
# [24] = target: Gal(b1-3)GalNAc
# Method in brief: as §1
# [25] = target: Gal(b1-3)GlcNAc(a1-3)Gal(b1-4)GlcNAc
# Method in brief: as §1
# [26] = target: Gal(b1-3)GlcNAc(b1-3)Gal(b1-4)GlcNAc(b1-2)[Gal(b1-3)GlcNAc(b1-3)Gal(b1-4)GlcNAc(b1-6)]Man(a1-6)[Gal(b1-3)GlcNAc(b1-3)Gal(b1-4)GlcNAc(b1-2)Man(a1-3)]Man(b1-4)GlcNAc(b1-4)[Fuc(a1-6)]GlcNAc
# Method in brief: as §1
# [27] = target: Gal(b1-3)GlcNAc(b1-6)GalNAc
# Method in brief: as §1
# [28] = target: Gal(b1-3)GlcNAc6S
# Method in brief: as §1
# [29] = target: Gal(b1-4)GlcNAc
# Method in brief: as §1
# [30] = target: Gal(b1-4)GlcNAc(b1-3)Gal(b1-3)GalNAc
# Method in brief: as §1
# [31] = target: Gal(b1-4)GlcNAc(b1-3)Gal(b1-4)GlcNAc
# Method in brief: as §1
# [32] = target: Gal(b1-4)GlcNAc(b1-6)GalNAc
# Method in brief: as §1
# [33] = target: Gal3S6S(b1-4)GlcNAc6S
# Method in brief: as §1
# [34] = target: GalNAc(a1-3)GalNAc
# Method in brief: as §1
# [35] = target: GalNAc(a1-3)GalNAc(b1-3)Gal(a1-4)Gal(b1-4)GlcNAc
# Method in brief: as §1
# [36] = target: GalNAc(b1-3)Gal
# Method in brief: as §1
# [37] = target: GalNAc(b1-3)Gal(a1-6)Gal(b1-4)Glc
# Method in brief: as §1
# [38] = target: GalNAc(b1-4)GlcNAc(b1-2)Man
# Method in brief: as §1
# [39] = target: GalNAc(b1-4)GlcNAc6S
# Method in brief: as §1
# [40] = target: GlcNAc(b1-4)GlcNAc
# Method in brief: as §1
# [41] = target: GlcNAc(b1-4)GlcNAc(b1-4)GlcNAc
# Method in brief: as §1
# [42] = target: GlcNAc(b1-6)GalNAc
# Method in brief: as §1
# [43] = target: Kdn(a2-6)Gal(b1-4)GlcNAc
# Method in brief: as §1
# [44] = target: Neu5Ac(a2-3)Gal(b1-3)GalNAc
# Method in brief: as §1
# [45] = target: Neu5Ac(a2-3)Gal(b1-3)GlcNAc(b1-4)Gal(b1-4)Glc
# Method in brief: as §1
# [46] = target: Neu5Ac(a2-3)Gal(b1-4)GlcNAc(b1-3)Gal(b1-4)GlcNAc
# Method in brief: as §1
# [47] = target: Neu5Ac(a2-3)Gal(b1-4)GlcNAc(b1-3)[Neu5Ac(a2-3)Gal(b1-4)GlcNAc(b1-6)]GalNAc
# Method in brief: as §1
# [48] = target: Neu5Ac(a2-3)Gal(b1-4)GlcNAc6S
# Method in brief: as §1
# [49] = target: Neu5Ac(a2-8)Neu5Ac(a2-3)Gal(b1-3)GalNAc(b1-4)[Neu5Ac(a2-8)Neu5Ac(a2-3)]Gal(b1-4)Glc
# Method in brief: as §1
# [50] = target: Neu5Ac(a2-8)Neu5Ac(a2-3)Gal(b1-4)GlcNAc
# Method in brief: as §1
# [51] = target: Neu5Ac(a2-8)Neu5Ac(a2-8)Neu5Ac(a2-8)Neu5Ac(a2-3)[GalNAc(b1-4)]Gal(b1-4)Glc
# Method in brief: as §1
# [52] = target: Neu5Gc(a2-8)Neu5Ac(a2-3)Gal(b1-4)GlcNAc
# Method in brief: as §1
# [53] = target: Neu5Gc(a2-8)Neu5Gc(a2-6)Gal(b1-4)GlcNAc
# Method in brief: as §1
binder,measurement,setting,value
B1,glycan array binding signal (z-score),[1],-0.232
same,glycan array binding signal (z-score),[2],-0.246
same,glycan array binding signal (z-score),[3],-0.242
same,glycan array binding signal (z-score),[4],-0.178
same,glycan array binding signal (z-score),[5],-0.238
same,glycan array binding signal (z-score),[6],-0.247
same,glycan array binding signal (z-score),[7],3.85
same,glycan array binding signal (z-score),[8],-0.247
same,glycan array binding signal (z-score),[9],-0.242
same,glycan array binding signal (z-score),[10],-0.254
same,glycan array binding signal (z-score),[11],-0.241
same,glycan array binding signal (z-score),[12],-0.249
same,glycan array binding signal (z-score),[13],-0.237
same,glycan array binding signal (z-score),[14],3.6
same,glycan array binding signal (z-score),[15],4.98
same,glycan array binding signal (z-score),[16],3.39
same,glycan array binding signal (z-score),[17],4.3
same,glycan array binding signal (z-score),[18],-0.251
same,glycan array binding signal (z-score),[19],-0.25
same,glycan array binding signal (z-score),[20],-0.252
same,glycan array binding signal (z-score),[21],3.79
same,glycan array binding signal (z-score),[22],-0.232
same,glycan array binding signal (z-score),[23],-0.245
same,glycan array binding signal (z-score),[24],-0.242
same,glycan array binding signal (z-score),[25],-0.245
same,glycan array binding signal (z-score),[26],-0.049
same,glycan array binding signal (z-score),[27],3.24
same,glycan array binding signal (z-score),[28],-0.249
same,glycan array binding signal (z-score),[29],-0.243
same,glycan array binding signal (z-score),[30],-0.27
same,glycan array binding signal (z-score),[31],-0.242
same,glycan array binding signal (z-score),[32],4.14
same,glycan array binding signal (z-score),[33],-0.242
same,glycan array binding signal (z-score),[34],0.346
same,glycan array binding signal (z-score),[35],0.634
same,glycan array binding signal (z-score),[36],3.3
same,glycan array binding signal (z-score),[37],3.77
same,glycan array binding signal (z-score),[38],3.9
same,glycan array binding signal (z-score),[39],4.05
same,glycan array binding signal (z-score),[40],-0.243
same,glycan array binding signal (z-score),[41],-0.253
same,glycan array binding signal (z-score),[42],4.7
same,glycan array binding signal (z-score),[43],-0.245
same,glycan array binding signal (z-score),[44],-0.241
same,glycan array binding signal (z-score),[45],-0.251
same,glycan array binding signal (z-score),[46],-0.238
same,glycan array binding signal (z-score),[47],-0.527
same,glycan array binding signal (z-score),[48],-0.244
same,glycan array binding signal (z-score),[49],-0.243
same,glycan array binding signal (z-score),[50],-0.259
same,glycan array binding signal (z-score),[51],3.54
same,glycan array binding signal (z-score),[52],-0.237
same,glycan array binding signal (z-score),[53],-0.246
